# Experimental data as given in the supplement of paper PMC4206461.
# A number with no mark means an inactive call.
# Legend:
# [1] = test system: Pseudomonas aeruginosa PA14 dppA1-A5 penta mutant + pBBR5.DppA1 (PA14_58350); test: respiration area under curve with compound as sole nitrogen source, 24 h (OmniLog AUC (arbitrary units)); higher = more respiration / better utilisation as nitrogen source, active = 2000 or more
# Description: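 Biolog Phenotype MicroArray plates PM6-PM8: each di/tripeptide is the sole nitrogen source. Tetrazolium reduction was read in the OmniLog for 24 h at 37°C and summarised as area under the respiration curve (arbitrary units). Values below 2000 count as no respiration. Strain is the SBP penta mutant complemented with DppA1 on a plasmid under its native promoter. Lys/His/Cys peptides are excluded.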
# [2] = test system: Pseudomonas aeruginosa PA14 wild type; test: as above
# Description: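 Biolog Phenotype MicroArray plates PM6-PM8: each di/tripeptide is the sole nitrogen source (IF-0 medium with succinate/ferric citrate and dye mix A). Tetrazolium reduction was read in the OmniLog every 15 min for 24 h at 37°C and summarised as area under the respiration curve (arbitrary units). The paper counts values below 2000 as no respiration and above 8000 as solid respiration. Replicate datasets are averaged.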
SMILES,respiration area under curve [1],respiration area under curve [2]
NCC(=O)NCC(=O)N[C@@H](Cc1ccccc1)C(=O)O (plate: PM8),3750 (active),–
NC(N)=NCCC[C@H](N)C(=O)N[C@@H](CO)C(=O)O (plate: PM6),7830 (active),9350 (active)
C[C@@H](O)[C@H](NC(=O)CN)C(=O)O (plate: PM6),2750 (active),5430 (active)
CC(C)[C@H](NC(=O)[C@@H](N)CC(=O)O)C(=O)O (plate: PM6),1900,–
NC(N)=NCCC[C@H](N)C(=O)N[C@@H](Cc1ccccc1)C(=O)O (plate: PM6),7570 (active),–
CC(C)[C@H](N)C(=O)N[C@@H](CC(=O)O)C(=O)O (plate: PM7),6440 (active),8160 (active)
NC(=O)CC[C@H](N)C(=O)N[C@@H](CCC(=O)O)C(=O)O (plate: PM8),7630 (active),–
NCC(=O)N1CCC[C@H]1C(=O)O (plate: PM6),7310 (active),–
NC(N)=NCCC[C@H](NC(=O)[C@@H]1CCCN1)C(=O)O (plate: PM8),10300 (active),–
N[C@@H](CC(=O)O)C(=O)N[C@@H](CC(=O)O)C(=O)O (plate: PM6),197,119
N[C@@H](CO)C(=O)NCC(=O)O (plate: PM7),6260 (active),–
CSCC[C@H](NC(=O)[C@@H](N)CCCN=C(N)N)C(=O)O (plate: PM6),9220 (active),10500 (active)
C[C@H](N)C(=O)NCC(=O)O (plate: PM6),6240 (active),8070 (active)
C[C@H](NC(=O)[C@@H](N)CO)C(=O)O (plate: PM7),9020 (active),10900 (active)
CC(C)CC(N)C(=O)NC(CC(=O)O)C(=O)O (stereo not given) (plate: PM6),4660 (active),–
CC(C)[C@@H](NC(=O)CN)C(=O)O (plate: PM8),0,0
NC(=O)CC[C@H](N)C(=O)NCC(=O)O (plate: PM6),5240 (active),–
CC[C@H](C)[C@H](N)C(=O)N[C@@H](Cc1ccc(O)cc1)C(=O)O (plate: PM6),655,2310 (active)
C[C@@H](N)C(=O)NCC(=O)O (plate: PM8),5420 (active),6030 (active)
CSCC[C@H](N)C(=O)N[C@@H](Cc1ccccc1)C(=O)O (plate: PM7),680,–
